A selection: hits, their analogues and other compounds. The true share with any hit is near 2.8%.
pAkt inh = Akt phosphorylation inhibition; Neuro2A IGF-stimulated pAkt S473 HTRF, 20 min; stronger effect = lower value; 360,000 tested, 0.32% active; activity change, % for hits at 50 µM; in the data active means activity change below about -80%; inconclusive means mostly about -51% to -80%; further: on the % scale 0 is the no-effect control and ±100 the full control effect
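Neuro2A cells in DMEM with 0.5% FBS, overnight at 37 deg C, given compound at single 50 µM final, then IGF (6 nM final) for 20 min at 37 deg C. Lysed; phospho-Akt Ser473 by HTRF after 24 h, 665/615 ratio.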
LDHA block = inhibitors of human lactate dehydrogenase A | activity change, % (values are at about 110 or 230 µM) | purified LDHA, NADH/diaphorase-resazurin fluorescence; stronger effect = lower value | P00338 | 480,000 tested, 0.15% active | AID 1347041; in the data active means activity change below about -30%; inconclusive means mostly about -25% to -30%;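 further: plate controls were DMSO wells for no effect and wells without enzyme for full effect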
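Remaining NADH was detected by diaphorase (0.133 mg/mL) converting 37 µM resazurin to fluorescent resorufin, read at 0 and 20 minutes. The preceding 5-minute room-temperature reaction used 2 nM LDHA, 0.2 mM sodium pyruvate and 0.06 mM NADH at pH 7.4.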
DRD3 agonist = agonists of human D3 dopamine receptor; P35462; D3R DiscoveRx beta-arrestin cells, luminescence, 90 min; max activation, %; 410,000 tested, 0.58% active; AID 652048; in the data active means max activation above about 30%; further: 0% is about no effect
Target sequence (P35462 whole entry, looked up): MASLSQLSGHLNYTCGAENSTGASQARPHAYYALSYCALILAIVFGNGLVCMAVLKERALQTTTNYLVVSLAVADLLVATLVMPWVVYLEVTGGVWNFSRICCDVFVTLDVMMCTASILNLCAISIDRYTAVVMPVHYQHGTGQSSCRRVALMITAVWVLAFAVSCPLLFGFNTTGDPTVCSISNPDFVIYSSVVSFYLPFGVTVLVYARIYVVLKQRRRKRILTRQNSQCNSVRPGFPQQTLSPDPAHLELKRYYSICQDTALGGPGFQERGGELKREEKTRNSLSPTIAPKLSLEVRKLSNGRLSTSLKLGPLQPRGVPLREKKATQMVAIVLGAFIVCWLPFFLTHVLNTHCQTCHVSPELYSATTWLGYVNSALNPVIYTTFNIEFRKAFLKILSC
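Agonist mode: compounds and dopamine controls were applied to plated cells for 90 min at 37 degrees C after an overnight attachment at 1500 cells/well. Luminescent read-out followed 30 - 60 minutes at room temperature with DiscoveRx detection reagent.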
DRD3 antagonist = D3 dopamine receptor (human) antagonism; P35462; D3R cells, DiscoveRx beta-arrestin luminescence, antagonist mode; stronger effect = lower value; max response, negative = inhibition, %; 360,000 tested, 2.5% active; in the data active means max response below about -50%; inconclusive means no clear call, values can overlap the other calls; further: on the % scale 0 is the no-effect control and ±100 the full control effect
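Cells plated overnight at 1500 cells/well, then exposed to library compounds with dopamine controls for 90 minutes at 37 degrees C. DiscoveRx reagent added for 30–60 minutes at room temperature; luminescence read, quantitative HTS format.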
RGS4 inhibitor = blocks human RGS4-accelerated GTP hydrolysis | P49798 | AID 504845 | 390,000 tested, 0.039% active | Transcreener GDP fluorescence polarization, RGS4-accelerated GTP hydrolysis | Potency, µM (highest dose often 114 µM), without a hit: at the highest dose activity change, negative = inhibition, hits mostly inhibitors; active means well fitted inhibition curve with a large enough effect; inconclusive means small, poorly fitted or top-dose-only effect; inactive means no such curve, though single readings can be large or run the other way; further: potency means the concentration at half of the fitted maximal effect; on the % scale 0 is the no-effect control and ±100 the full control effect; nearly all actives have a fitted effect of over 75% in size
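MLSMR compounds (23 nl, pin-transferred) preincubated 10 min at room temperature with a 500nM (2x) first reagent, then RGS4 at 900nM (2x) plus Transcreener GDP mix added; fluorescence polarization (620/688 nm) read before and after 90 min at 30 °C.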
PI4K2A inh = blocks human PI4K2A kinase activity | purified PI4K2A, ADP-Glo luminescence, 1 h; stronger effect = lower value | activity change, negative = inhibition, % at 76.9 µM | 420,000 tested, 0.13% active | AID 1346378; in the data active means activity change below about -50%; inconclusive means mostly about -30% to -49%;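 further: -100% = wells without enzyme as full effect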
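In this quantitative HTS, ADP production by PI4K2A was quantified luminescently after 1 h at ambient temperature; 100 microM adenosine served as plate-quality control.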
Numbers without * were called inactive; ! = a repeat was not active.

Results for Cc1cccc(-c2nc3cc(NC(=O)/C=C/c4ccco4)ccc3o2)c1 ?
LDHA block: 3

Results for CN(C)CCOC(=O)Cc1ccc(Cl)cc1 ?
pAkt inh: inactive; LDHA block: -5; DRD3 agonist: -2; DRD3 antagonist: 1; RGS4 inhibitor: 33%; PI4K2A inh: 7

What do the screens show for `COC(=O)C1CCN(C(=O)N2CCOCC2)CC1`?
pAkt inh: inactive; LDHA block: -6; DRD3 agonist: -1; DRD3 antagonist: 24; RGS4 inhibitor: -4%; PI4K2A inh: -4

What do the screens show for `O=C(NCc1ccccc1CN1CCCC1)c1ccc(Cl)c(S(=O)(=O)N2CCCC2)c1`?
pAkt inh: inactive; LDHA block: -3; DRD3 agonist: -31; DRD3 antagonist: -50*; RGS4 inhibitor: 23%; PI4K2A inh: -3

How did CC(C)CNC(=S)NNC(=O)c1csc2ccccc12 do in these assays?
pAkt inh: inactive; LDHA block: -8; DRD3 agonist: -27; DRD3 antagonist: -66*; RGS4 inhibitor: 3%; PI4K2A inh: 7

What do the screens show for `Cc1ccc(C)c(NC(=O)c2cnc(N3CCCCC3)c3ccccc23)c1`?
LDHA block: 1

How did CC1=C(C(=O)N(C(C)C)C(C)C)CC(CC(=O)NC2CCCC2)C(=O)N1Cc1ccccc1 (stereo not drawn) do in these assays?
pAkt inh: inactive; LDHA block: -11; DRD3 agonist: 1; DRD3 antagonist: 3; PI4K2A inh: -4

How did O=C(c1cnn(Cc2ccccc2Cl)c1)N1CCCN(S(=O)(=O)c2ccc(F)cc2)CC1 do in these assays?
LDHA block: 4

How did CCC(=O)Nc1c(C)cc(C)cc1C do in these assays?
LDHA block: -22

How did COc1ccc(C(=O)O)c(Br)c1 do in these assays?
LDHA block: 2

What do the screens show for `Cc1ccn2c(NCc3ccccc3)c(-c3cccc(SC4CCCCC4)c3)nc2c1`?
pAkt inh: inactive; LDHA block: 5; DRD3 agonist: 41*!; DRD3 antagonist: 103; RGS4 inhibitor: -15%; PI4K2A inh: -2

How did COc1ccccc1N=Cc1nc(-c2ccccc2)oc1OC(C)=O do in these assays?
pAkt inh: inactive; LDHA block: -3; DRD3 agonist: 1; DRD3 antagonist: -56*; RGS4 inhibitor: -15%; PI4K2A inh: 22

What do the screens show for `CC(C)NC(=O)/C(=C\c1cccc([N+](=O)[O-])c1)NC(=O)c1ccccc1`?
pAkt inh: inactive; LDHA block: 1; DRD3 agonist: -4; DRD3 antagonist: -107*; RGS4 inhibitor: 29%; PI4K2A inh: 4

What do the screens show for `O=C(O)Cn1c(SCc2ccccc2)nc2ccccc21`?
pAkt inh: inactive; LDHA block: -7; DRD3 agonist: 4; DRD3 antagonist: -53*; RGS4 inhibitor: -8%; PI4K2A inh: 1

What do the screens show for `Cc1cccc(Cn2c(N3CCc4ccccc4C3)nc3c2c(=O)n(C)c(=O)n3C)c1`?
LDHA block: 6

How did c1ccc(Cc2noc(CN3CCN(CCOc4ccccc4)CC3)n2)cc1 do in these assays?
pAkt inh: inactive; LDHA block: 2; DRD3 agonist: 16; DRD3 antagonist: -53*; RGS4 inhibitor: 10%; PI4K2A inh: 4

What do the screens show for `FC(F)(F)c1nc(-c2ccncc2)ncc1-c1nnnn1-c1ccccc1`?
pAkt inh: inactive; LDHA block: -12; DRD3 agonist: -5; DRD3 antagonist: -23; RGS4 inhibitor: 20%; PI4K2A inh: -6

Results for CCOc1ccc(CCN2C(=S)N([C@@H](Cc3ccc(O)cc3)CN3CCCC3CN3C(=S)NC[C@@H]3Cc3ccc(O)cc3)C[C@@H]2CC(C)C)cc1 (stereo partly drawn) ?
pAkt inh: inactive; LDHA block: -3; DRD3 agonist: -44; DRD3 antagonist: -68*; RGS4 inhibitor: 13%; PI4K2A inh: 1

Results for COc1ccc(CN(Cc2ccco2)C(=O)c2cc3cc(OC)c(OC)cc3[nH]2)cc1 ?
LDHA block: 10

Screening data (PubChem BioAssay)
